From PubChem BioAssay (Tox21)
Inconclusive results are not listed. Calls of active or inactive are those of the source. Calls follow the shape of the dose curve; as a rule, active = well fitted curve in the direction sought with a large enough effect in the repeat runs; inconclusive = weak or mixed curves; inactive = no such curve, though single readings can be large; an effect the other way counts as inactive or inconclusive.

Experiments:
[1] = A CellTox Green Cytotoxicity Assay to monitor cytotoxicity in HEK293 cells - 40 hour (AID 1224871); also: nearly all actives have a fitted effect of over 45% in size
How it was run: (§1)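 Cytotoxicity was tracked continuously in HEK293 cells by a DNA-binding dye excluded from viable cells. Compounds were transferred in DMSO 5 h after seeding; fluorescence was recorded at intervals up to 40 h.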

[2] = qHTS RealTime-Glo MT Cell Viability Assay in HEK293 cells - 16 hour (AID 1224872); also: top concentration of the series differs between compounds; nearly all actives have a fitted effect of over 50% in size
How it was run: (§2)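 HEK293 cells were seeded at 600 cells/well together with NanoLuc luciferase and cell-permeant prosubstrate, preincubated 5 h at 37 C/5% CO2, then given compound in DMSO by pintool. Luminescence from viable-cell prosubstrate reduction was read repeatedly over 40 h.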

[3] = qHTS RealTime-Glo MT Cell Viability Assay in HepG2 cells - 8 hour (AID 1224873); also: nearly all actives have a fitted effect of over 55% in size
How it was run: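 Real-time viability: cells seeded at 600 per well together with NanoLuc and cell-permeant prosubstrate, compounds added after 5 h incubation. Luminescence tracked at 0, 8, 16, 24, 32 and 40 h of exposure.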

[4] = qHTS RealTime-Glo MT Cell Viability Assay in HEK293 cells - 40 hour (AID 1224874); details: RealTime-Glo luminescence; max response: hits give low values; also: nearly all actives have a fitted effect of over 50% in size
How it was run: (§3)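 Nonlytic bioluminescent viability monitoring. HEK293 at 600 cells/well with reagent; 5 h settle; compound transfer by pintool; plates held at 37 C and read at set time points.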

[5] = A CellTox Green Cytotoxicity Assay to monitor cytotoxicity in HEK293 cells - 24 hour (AID 1224875); also: series mostly up to about 77 µM; nearly all actives have a fitted effect of over 45% in size
How it was run: as §1

[6] = A CellTox Green Cytotoxicity Assay to monitor cytotoxicity in HepG2 cells - 16 hour (AID 1224876); also: nearly all actives have a fitted effect of over 45% in size
How it was run: (§4)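 Real-time, homogeneous cytotoxicity readout: dead-cell DNA staining by CellTox Green in HepG2 monolayers, fluorescence measured at timed intervals up to 40 h of continuous compound exposure.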

[7] = qHTS RealTime-Glo MT Cell Viability Assay in HepG2 cells - 32 hour (AID 1224877); also: nearly all actives have a fitted effect of over 55% in size
How it was run: (§5)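 HepG2 cells were seeded at 600 cells/well together with NanoLuc luciferase and a cell-permeant prosubstrate, preincubated 5 h at 37 C/5% CO2, then pin-dosed with compounds in DMSO. Nonlytic luminescence from viable cells was read at each time point.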

[8] = A CellTox Green Cytotoxicity Assay to monitor cytotoxicity in HepG2 cells - 24 hour (AID 1224878); also: nearly all actives have a fitted effect of over 45% in size
How it was run: as §4

[9] = A CellTox Green Cytotoxicity Assay to monitor cytotoxicity in HepG2 cells - 40 hour (AID 1224879); also: nearly all actives have a fitted effect of over 40% in size
How it was run: as §4

[10] = qHTS RealTime-Glo MT Cell Viability Assay in HEK293 cells - 0 hour (AID 1224880)
How it was run: as §3

[11] = A CellTox Green Cytotoxicity Assay to monitor cytotoxicity in HEK293 cells - 32 hour (AID 1224881); also: nearly all actives have a fitted effect of over 40% in size
How it was run: as §1

[12] = A CellTox Green Cytotoxicity Assay to monitor cytotoxicity in HepG2 cells - 0 hour (AID 1224882); also: nearly all actives have a fitted effect of over 35% in size
How it was run: as §4

[13] = A CellTox Green Cytotoxicity Assay to monitor cytotoxicity in HepG2 cells - 32 hour (AID 1224883); also: nearly all actives have a fitted effect of over 50% in size
How it was run: as §4

[14] = A CellTox Green Cytotoxicity Assay to monitor cytotoxicity in HEK293 cells - 8 hour (AID 1224884); also: nearly all actives have a fitted effect of over 35% in size
How it was run: as §1

[15] = qHTS RealTime-Glo MT Cell Viability Assay in HepG2 cells - 16 hour (AID 1224885); also: nearly all actives have a fitted effect of over 50% in size
How it was run: as §5

[16] = qHTS RealTime-Glo MT Cell Viability Assay in HEK293 cells - 24 hour (AID 1224886)
How it was run: as §2

[17] = qHTS RealTime-Glo MT Cell Viability Assay in HEK293 cells - 8 hour (AID 1224887)
How it was run: as §3

[18] = A CellTox Green Cytotoxicity Assay to monitor cytotoxicity in HEK293 cells - 16 hour (AID 1224888); also: nearly all actives have a fitted effect of over 35% in size
How it was run: as §1

[19] = qHTS RealTime-Glo MT Cell Viability Assay in HepG2 cells - 0 hour (AID 1224889); also: nearly all actives have a fitted effect of over 50% in size
How it was run: as §5

[20] = A CellTox Green Cytotoxicity Assay to monitor cytotoxicity in HepG2 cells - 8 hour (AID 1224890); also: nearly all actives have a fitted effect of over 45% in size
How it was run: as §4
% is scaled to controls: 0 for no effect and ±100 for the full control effect.

CO[C@@]1(NC(=O)CSCC#N)C(=O)N2C(C(=O)O)=C(CSc3nnnn3C)CS[C@@H]21
inactive: Potency [1] | Potency [2] | outcome [3] | max response [4] 7.28% | Potency [5] | Potency [6] | Potency [7] | Potency [8] | Potency [9] | outcome [10] | Potency [11] | Potency [12] | Potency [13] | Potency [14] | outcome [15] | Potency [16] | Potency [17] | Potency [18] | Potency [19]

CC1=CC(=O)CC(C)(C)C1=O
inactive: Potency [1] | Potency [2] | outcome [3] | max response [4] -4.9% | Potency [5] | Potency [6] | Potency [7] | Potency [8] | Potency [9] | outcome [10] | Potency [11] | Potency [12] | Potency [13] | Potency [14] | outcome [15] | Potency [16] | Potency [17] | Potency [18] | Potency [19] | Potency [20]

CCCCCCCCCC/C=C/C#N
inactive: Potency [1] | Potency [2] | outcome [3] | max response [4] 4.49% | Potency [5] | Potency [6] | Potency [7] | Potency [8] | Potency [9] | outcome [10] | Potency [11] | Potency [12] | Potency [13] | Potency [14] | outcome [15] | Potency [16] | Potency [17] | Potency [18] | Potency [19] | Potency [20]

O=CCCc1ccccc1
inactive: Potency [1] | Potency [2] | outcome [3] | max response [4] 4.45% | Potency [5] | Potency [6] | Potency [7] | Potency [8] | Potency [9] | outcome [10] | Potency [11] | Potency [12] | Potency [13] | Potency [14] | outcome [15] | Potency [16] | Potency [17] | Potency [18] | Potency [19] | Potency [20]

C[C@@H]1CN(c2c(F)c(F)c3c(=O)c(C(=O)O)cn(C4CC4)c3c2F)C[C@H](C)N1
inactive: cytotoxicity increase [1] -4.55% [at 15.8 µM] | activity change, negative = cytotoxicity [2] 0.662% [at 15.8 µM] | viability change, negative = cytotoxic [3] -4.32% [at 15.8 µM] | max response [4] 10.3% | activity change [5] 0.295% [at 15.8 µM, hits give high values] | cytotoxicity increase [6] -10.9% [at 15.8 µM] | activity change, negative = cytotoxic [7] 0.371% [at 15.8 µM] | cytotoxicity [8] -13.2% [at 15.8 µM] | cytotoxicity increase [9] -9.16% [at 15.8 µM] | activity change, negative = cytotoxicity [10] 0.0765% [at 15.8 µM] | cytotoxicity increase [11] -0.134% [at 15.8 µM] | cytotoxicity [12] -1.92% [at 15.8 µM] | cytotoxicity increase [13] -14.8% [at 15.8 µM] | cytotoxicity increase [14] -0.256% [at 15.8 µM] | activity change, negative = cytotoxic [15] -2.02% [at 15.8 µM] | activity change, negative = cytotoxicity [16] 9.9% [at 15.8 µM] | activity change, negative = cytotoxicity [17] 0.326% [at 15.8 µM] | activity change [18] 1.09% [at 15.8 µM, hits give high values] | activity change, negative = cytotoxicity [19] -0.832% [at 15.8 µM]

C=CCCC=C
inactive: Potency [1] | Potency [2] | outcome [3] | max response [4] 4.67% | Potency [5] | Potency [6] | Potency [7] | Potency [8] | Potency [9] | outcome [10] | Potency [11] | Potency [12] | Potency [13] | Potency [14] | outcome [15] | Potency [16] | Potency [17] | Potency [18] | Potency [19] | Potency [20]

CCCOCCC
inactive: Potency [1] | Potency [2] | outcome [3] | max response [4] 23.9% | Potency [5] | Potency [6] | Potency [7] | Potency [8] | Potency [9] | outcome [10] | Potency [11] | Potency [12] | Potency [13] | Potency [14] | outcome [15] | Potency [16] | Potency [17] | Potency [18] | Potency [19]

COc1cc(C)ccc1C(C)C
inactive: Potency [1] | Potency [2] | outcome [3] | max response [4] 3.29% | Potency [5] | Potency [6] | Potency [7] | Potency [8] | Potency [9] | outcome [10] | Potency [11] | Potency [12] | Potency [13] | Potency [14] | outcome [15] | Potency [16] | Potency [17] | Potency [18] | Potency [19] | Potency [20]

CCOc1ccc(NC(N)=O)cc1
inactive: Potency [1] | Potency [2] | outcome [3] | max response [4] 4.66% | Potency [5] | Potency [6] | Potency [7] | Potency [8] | Potency [9] | outcome [10] | Potency [11] | Potency [12] | Potency [13] | Potency [14] | outcome [15] | Potency [16] | Potency [17] | Potency [18] | Potency [19]

CS(=O)(=O)c1ccc([C@@H](O)[C@@H](CF)NC(=O)C(Cl)Cl)cc1
inactive: Potency [1] | Potency [2] | outcome [3] | max response [4] 11.3% | Potency [5] | Potency [6] | Potency [7] | Potency [8] | Potency [9] | outcome [10] | Potency [11] | Potency [12] | Potency [13] | Potency [14] | outcome [15] | Potency [16] | Potency [17] | Potency [18] | Potency [19] | Potency [20]

OCCN1CCN(CCO)CC1
inactive: Potency [1] | Potency [2] | outcome [3] | max response [4] 1.21% | Potency [5] | Potency [6] | Potency [7] | Potency [8] | Potency [9] | outcome [10] | Potency [11] | Potency [12] | Potency [13] | Potency [14] | outcome [15] | Potency [16] | Potency [17] | Potency [18] | Potency [19] | Potency [20]

CCCN(CCC)C(=O)C(CCC(=O)O)NC(=O)c1ccccc1 (stereo unspecified)
inactive: Potency [1] | Potency [2] | outcome [3] | max response [4] 3.51% | Potency [5] | Potency [6] | Potency [7] | Potency [8] | Potency [9] | outcome [10] | Potency [11] | Potency [12] | Potency [13] | Potency [14] | outcome [15] | Potency [16] | Potency [17] | Potency [18] | Potency [19] | Potency [20]

CCC(=O)Nc1ccc(O)cc1
inactive: Potency [1] | Potency [2] | outcome [3] | max response [4] 2.18% | Potency [5] | Potency [6] | Potency [7] | Potency [8] | Potency [9] | outcome [10] | Potency [11] | Potency [12] | Potency [13] | Potency [14] | outcome [15] | Potency [16] | Potency [17] | Potency [18] | Potency [19] | Potency [20]

CC(C)OC(C)C
inactive: Potency [1] | Potency [2] | outcome [3] | max response [4] 20.1% | Potency [5] | Potency [6] | Potency [7] | Potency [8] | Potency [9] | outcome [10] | Potency [11] | Potency [12] | Potency [13] | Potency [14] | outcome [15] | Potency [16] | Potency [17] | Potency [18] | Potency [19] | Potency [20]
